We go through 15 compounds from PubChem BioAssay (NCI).

About 83,000 compounds went through this panel and 20% of them were active in at least one assay; those are over-represented in the sample as a whole.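 Treatment: one concentration, 48 hours, 96-well format. Scoring: percent growth, with anything below 10 considered active.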 A number with no mark means an inactive call. Activity calls are given as the source filed them.

Common to all, as to test: NCI-60 one-dose screen, 48 h (100 = growth as untreated, 0 = no growth, -100 = all killed)
Conditions in all cases: 10 µM

In assay [1] the test system is NCI-H23 lung.
The test system of assay [2] is NCI-H226 lung.
Assay [3] concerns HOP-62 NSCLC.
The subject of assay [4] is NCI-H460 lung.
In assay [5] the test system is HOP-92 NSCLC.
In assay [6] the test system is NCI-H522 lung.
Assay [7] relates to A549/ATCC NSCLC.
For assay [8], the system named is 786-0 renal.
Assay [9] has as its system COLO 205 colon.

Take `Clc1ccc(C2=NN=C3C(Cc4ccccc4)=Nc4ccccc4N3C2)cc1`: the growth in [1] is 90%; in [2], 92.8%; in assay [3], 83.3%; in assay [4], 86.8%; in assay [5], 87.4%; in [6] it was 38.4%. The values for the growth in assay [7] and in assay [8] were 96.6% and 64.1%, respectively.
As to `CCOS(=O)(=O)c1c(C(C)C)cc(C(C)C)cc1C(C)C`, the growth in assay [1] was 98.4%; in [2] it was 99.5%; in assay [3], 98.9%; in [4], 103%; in assay [5], 99.1%; in assay [6], 100%. The growth was 102% in [7] and 105% in assay [8].
Turning to `C=C(C)[C@@H]1CC[C@]2(COCCC#N)CC[C@]3(C)[C@H](CC[C@@H]4[C@@]5(C)Cc6c([nH]c7ccccc67)C(C)(C)[C@@H]5CC[C@]43C)[C@@H]12`, the growth in [1] is 90.6%; in assay [2], 94.5%; in [3] it was 105%; in assay [4] it was 84.9%; in [5], 107%; in assay [6], 87%. The growth in assay [7] was 99.8%; in assay [8], 101%; in assay [9], -42.8% (active).
Take `COc1cc(-c2nn(-c3cccc(NC(=O)CN4CCOCC4)c3)cc2-c2cccnc2)ccc1Cl`: the growth was 90.9% in [1]; 82.2% in assay [2]; 98.9% in assay [3]; 84% in [4]; 50.4% in assay [5]; 49.1% in assay [6]. Further, the figures for the growth in assay [7], in assay [8] and in assay [9] were 83.8%, 94.6% and 88.3%, respectively.
On to `COc1cc(-c2csc(NC(=O)Nc3cc(C(F)(F)F)cc(C(F)(F)F)c3)n2)cc(OC)c1OC`, for which the growth in [1] is 4.18% (active); in [2], 24.8%; in assay [3] it was 13.1%; in assay [4], 10.9%; in assay [5], -25.9% (active); in assay [6] it was -14.6% (active). The growth in assay [7] is 11.9%; in assay [8], 13.4%.
As to `O=C(Nc1ccc(F)cc1)c1cc2ccccc2cc1O`, the growth in assay [1] was 61.8%; in [2], 74.2%; in assay [3], 78.7%; in assay [4] it was 80.5%; in [5], 2.82% (active); in assay [6], 56.5%. Also, the growth in [7] was 75.8%; in [8], 93.5%.
With `COc1cc2c(cc1NC(=O)C(Cl)Cl)-c1ccc(NC(=O)C(Cl)Cl)cc1C2`, the growth in [1] is 48.6%; in [2], 19.3%; in assay [3] it was -58.3% (active); in assay [4] it was -51.6% (active); in assay [5] it was 40.2%; in [6], 82.5%. Moreover, the growth in [7] is -4.92% (active); in [8], 48.4%.
Turning to `CCOC(=O)c1cc(C(=O)c2ccc(OC)c(OC)c2)n2c1ccc1ccc3cccnc3c12`, the growth in assay [1] is 39.2%; in assay [2] it was 64.4%; in assay [3] it was 29.8%; in assay [4], 11%; in assay [5] it was 18.9%; in [6] it was 0.908% (active). Also, the growth in [7] is 36.8%; in assay [8], 33.3%.
In the case of `COc1ccc(/C=C2\CCCC3=C2NC(N)=NC3c2ccc(OC)c(OC)c2)cc1OC` (stereo unspecified), the growth was 49.3% in [1]; 34.1% in [2]; 57% in assay [3]; 64.6% in [4]; 75% in assay [5]; 16.7% in [6]. The growth in assay [7] is 58.8%; in assay [8], 94.3%; in assay [9], 46%.
For `NS(=O)(=O)Oc1ccc2c(ccn2C(=O)C23CC4CC(CC(C4)C2)C3)c1`, the growth was 97% in assay [1]; 93.4% in assay [2]; 111% in assay [3]; 104% in assay [4]; 122% in [5]; 94.9% in assay [6]. The growth in assay [7] is 101%; in assay [8] it was 110%; in assay [9], 114%.
On to `COc1cc2cc(Oc3ccc(NC(=O)Nc4cccc(C(F)(F)F)c4)cc3)c(C)nc2cc1OC`, for which the growth in [1] was 6.78% (active); in [2], -23.5% (active); in assay [3], 25%; in [4] it was 2.68% (active); in assay [5], -29.5% (active); in [6], -17.4% (active). Also, the growth is 3.09% (active) in assay [7], 15.1% in [8] and -20.2% (active) in assay [9].
Consider `O=C(CCc1nnc2sc(-c3cc(O)c(O)c(O)c3)nn12)c1nc2ccccc2[nH]1`, for which the growth in assay [1] was 88.9%; in assay [2] it was 89.9%; in assay [3], 105%; in [4], 105%; in assay [5] it was 69.4%; in assay [6], 98.3%. Besides, the results for the growth in assay [7] and in assay [8] were 108% and 107%, respectively.
With `COc1ccc(/C(C#N)=C/c2ccccc2OC)cc1`, the growth in assay [1] was 41.7%; in [2], 64.8%; in [3] it was 44.7%; in assay [4], 20.9%; in assay [5], 74.4%; in assay [6], 5.02% (active). The growth in assay [7] was 36.2%; in assay [8], 52.4%.
Consider `COc1ccc(C(=O)N/N=C/c2cc(C(F)(F)F)ccc2Cl)cc1`, for which the growth in assay [1] was 81.3%; in [2] it was 82.3%; in assay [3], 107%; in [4], 99.8%; in assay [5], 90.2%; in assay [6] it was 82.1%. The growth in assay [7] was 97.4%; in [8] it was 104%.
Turning to `CCOC(=O)c1cc(C(=O)c2cc(OC)cc(OC)c2)n2ncc3ccccc3c12`, the growth was 41.9% in [1]; 59.1% in assay [2]; 42.6% in [3]; 7.07% (active) in [4]; 32.4% in [5]; 2.64% (active) in assay [6]. The growth in assay [7] is 17.9%; in [8] it was 5.34% (active); in assay [9], 19.1%.
